# Target: GRIPAP1
# Assay: pooled miR-30 sensor sort-seq; sequence = guide strand
# Conditions: shRNA
# Further: reference of the scale not given here.
row,Sequence,sensor-assay potency score (higher = more potent)
1,TTGAAGTTCTTCCACTGTCTGC,-0.043
2,TTTGTGATCAGCTTCCTTCCGT,0.395
3,TTCTTTTTCAGTTTCTCGGAGA,-0.31
4,TTTCTTTTTCAGTTTCTCGGAG,-0.138
5,TTCCATTGCTAGCTCATCCAGC,-0.174
6,TTTGCTGAACTCCTTATCCAAG,-1.41
7,TATTTCTTGAAGTTGTTCCAGC,-0.115
8,TTCTTGAAGTTGTTCCAGCAGT,-0.658
9,TTGTGATCAGCTTCCTTCCGTT,-0.347
10,TTCCTTGCTGAACTCGGCCATT,-1.52
11,TTCCTGTGCATCTGCACTCTGG,-1.21
12,TTGCTGGTTCTCTTGCTCCAGC,-0.982

# Target: GRK1
# Assay: as above
# Conditions: shRNA
row,Sequence,sensor-assay potency score (higher = more potent)
1,TTGTTCAGCTTCTTGCAGGCAT,0.349
2,TTAAGGTCCTTGAAGAGGGGGT,0.091
3,TTGTTCTCCACCTTCTCTCCAC,-0.0458
